Results reported in PubChem BioAssay AID504374 (National Center for Advancing Translational Sciences (NCATS), 2011).
Hit rate of the full screen: of about 1,500 compounds, about 100 (6.7%) were called active. Not shown: some 7% with an inconclusive outcome. Calls come from the whole dose curve; as a rule, active = well fitted inhibition curve with a large enough effect; inconclusive = small, poorly fitted or top-dose-only effect, or effect the other way; inactive = flat fitted curve, though single readings scatter. The entries come from a sample that favours actives as a whole.

target: Runt-related transcription factor 1 (Homo sapiens) + Core-binding factor subunit beta (Homo sapiens) (UniProt Q01196+Q13951); assay: qHTS Assay for Compounds Blocking the Interaction Between CBF-beta and RUNX1 for the Treatment of Acute Myeloid Leukemia: Hit Validation; conditions: AlphaScreen CBFb-His/RUNX1-biotin binding; series mostly up to 59.8 µM; activity, negative = inhibition: at the top concentration; note: nearly all actives have a fitted effect of over 60% in size
Sequence (Q01196 whole entry, looked up): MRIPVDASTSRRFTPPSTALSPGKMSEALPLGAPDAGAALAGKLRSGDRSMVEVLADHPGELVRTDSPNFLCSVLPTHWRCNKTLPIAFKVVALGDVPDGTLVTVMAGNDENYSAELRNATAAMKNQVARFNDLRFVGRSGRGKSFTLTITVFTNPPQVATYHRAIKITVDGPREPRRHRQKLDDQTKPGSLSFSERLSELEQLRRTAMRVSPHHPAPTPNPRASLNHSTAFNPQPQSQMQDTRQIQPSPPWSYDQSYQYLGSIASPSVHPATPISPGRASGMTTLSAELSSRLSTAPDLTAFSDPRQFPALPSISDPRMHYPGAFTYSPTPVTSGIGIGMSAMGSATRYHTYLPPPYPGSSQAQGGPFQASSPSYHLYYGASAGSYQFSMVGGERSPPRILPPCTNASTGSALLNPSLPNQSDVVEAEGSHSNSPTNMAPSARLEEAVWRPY
Sequence (Q13951 whole entry, looked up): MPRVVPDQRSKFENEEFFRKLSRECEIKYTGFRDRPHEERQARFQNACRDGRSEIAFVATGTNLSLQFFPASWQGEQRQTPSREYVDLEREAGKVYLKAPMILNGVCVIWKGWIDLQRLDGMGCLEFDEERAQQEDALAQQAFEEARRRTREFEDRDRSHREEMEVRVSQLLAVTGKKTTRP
Excerpt: NIH Chemical Genomics Center [NCGC]
NIH Molecular Libraries Probe Production centers Network [MLPCN]
Assay Submitter (PI): Paul Liu
Core Binding Factor (CBF) abnormalities are associated with 20-25% of all acute myeloid leukemias (AML), of which 5-10% are further sub classified as acute myelomonocytic leukemia with eosinophilia, also known as M4Eo in the FAB classification scheme. This subtype of leukemia is usually associated with chromosome 16 inversion (p13:q22). Chromosome 16 inversion results in formation of the fusion oncogene CBFB-MYH11, which encodes the fusion protein CBF-beta-SMMHC.
It has been hypothesized that the interference of CBF-beta and RUNX1 binding could have therapeutic implications for patients with CBF mediated leukemias. We developed a CBF-beta and RUNX1 binding assay in AlphaScreenTM format and optimized it for high throughput screening to search for inhibitors. The goal of this project is to screen MLPCN's compound collection (MLSMR) for identifying the inhibitors of the interaction between CBF-beta and RUNX1 proteins as research probes. If these probes work well in the animal models, the ultimate goal of this project is to development a new drug treatment for this disease.
This assay can not be used to assess how apparent inhibitors interfere with protein binding, and whether inhibitors specifically bind to either protein. Disruption of this protein-protein interaction, through any mechanism, is the intended target activity.
The present data set was run to confirm the activity of hits from the primary screen.
NCGC Assay Protocol Summary:
Step, Parameter, Description
(1) Reagent, 3 uL CBFb-His/RUNX1-biotin mix incubated together for 20 minutes at room temperature (30 nM each)
(2) Compound or control, 23 nL compound stock solution
(3) Incubation, 15 minutes at Room temperature
(4) Reagent, 1 uL 50 ng each of beads (Nickel beads and streptavidin beads)
(5) Incubation, 90 minutes at Room temperature
(6) Detection, Excitation=365 nm Emission=440 nm, Envision reader in AlphaScreenTM mode
Keywords: MLSMR, MLPCN, NIH Roadmap, qHTS, NCGC, Core binding factor, CBF, CBF-beta, Acute myeloid leukemia
% is set by controls: 0 for no effect and ±100 for the full control effect; potency is the fitted concentration of half-maximal effect.

Compound	activity, negative = inhibition	Potency
COc1ccc(Oc2ncccc2[N+](=O)[O-])cc1	-4.02% (inactive)	–
Cc1ccnn1CC(=O)N/N=C/c1cn[nH]c1-c1ccc(F)cc1	-5.89% (inactive)	–
CCCCC1C2C(=O)N(c3ccc(C)cc3)C(=O)C2ON1c1ccccc1 (stereo not drawn)	-2.92% (inactive)	–
COc1ccc(/C=N/OC(=O)c2ccc(Cl)cc2)c(Cl)c1OC	-5.17% (inactive)	–
CCCOc1ccc(-c2nc(-c3ccc([N+](=O)[O-])cc3)cs2)cc1	-3.28% (inactive)	–
Cc1ccc(-c2nn[nH]n2)cc1Cl	0.848% (inactive)	–
O=C(/C=C/c1ccccc1)Nc1cccnc1Oc1ccccc1F	-4.55% (inactive)	–
Cc1cc(NC(=O)c2c(-c3c(F)cccc3Cl)noc2C)no1	-7.12% (inactive)	–
C/C(=N\O)c1c(O)cc(-c2ccccc2)n(-c2ccccc2)c1=O	-1.85% (inactive)	–
COC(=O)c1[nH]c2cc(OC)ccc2c1NC(=O)c1c(F)cccc1F	3.22% (inactive)	–
CCCCNC(=O)Nc1ncn[nH]1	-4.28% (inactive)	–
CCc1c(-c2ccccc2)[n+](=O)c2c(n1[O-])CCC2	-0.602% (inactive)	–
O=C(CN1CCN(C(c2ccccc2)c2ccccc2)CC1)N1N=CCC1c1ccccc1 (stereo not drawn)	-5.94% (inactive)	–
COc1ccc(C2=NOC(CNC(=O)c3ccccc3Br)C2)c(OC)c1 (stereo not drawn)	-1.57% (inactive)	–
Cc1cc(C)n2nc(N)c(N=Nc3ccccc3)c2n1	-9.08% (inactive)	–
CCOC(=O)c1c(C)n(C)c2ccc(OC)c(NC(=O)CCN3CCC(Cc4ccccc4)CC3)c12	-15.5% (inactive)	–
Cc1ccc(C(=O)CSc2nnc(-c3snnc3C)n2C2CC2)cc1	5.91% (inactive)	–
Cc1ccc(Cn2c(N/N=C/c3ccncc3)nc3c2c(=O)n(C)c(=O)n3C)cc1	-3.34% (inactive)	–
Oc1ccc(NC(=S)Nc2ccccc2)cc1	-3.44% (inactive)	–
C/C(=N\Nc1ccc(C#N)cc1[N+](=O)[O-])c1ccc(O)cc1	-17.7% (inactive)	–
Cc1cccc(C)c1NC(=S)N(CCN(C)C)C(C)c1ccccn1 (stereo not drawn)	–	4.86 µM (active)
O=S(=O)(Nc1cccc(CCc2ccccn2)c1)c1cc(Cl)ccc1Cl	-7.59% (inactive)	–
c1ccc(-c2nnc(N3CCN(c4ccccc4)CC3)nc2-c2ccccc2)cc1	-7.28% (inactive)	–

Compound	activity, negative = inhibition	Potency
O=c1[nH]nc(N2CCOCC2)c(=O)[nH]1	0.379% (inactive)	–
Cc1nn(-c2ccccc2)c(NC(=O)c2cccs2)c(-c2ccccc2Cl)c1=O	-2.94% (inactive)	–
c1ccc(-c2nnc(-c3ccccn3)nc2NC2CCCCC2)cc1	–	2.24 µM (active)
CCc1cccc(NC(=O)CCCCCC2NC(=O)NC2C)c1 (stereo not drawn)	–	0.447 µM (active)
c1ccc(-c2ccccn2)nc1	–	7.94 µM (active)
CCOc1ccc(/C=C2\CCc3ccccc3C2=O)cc1	-3.3% (inactive)	–
Cc1cc(O)c(C=O)c2c1C(=O)Oc1c(COC(=O)/C=C/C(=O)O)c(O)c(C(=O)O)c(C)c1O2	–	11.2 µM (active)
O=C(CCCCCCCCCCC(=O)NCc1cccnc1)NCc1cccnc1	-0.989% (inactive)	–
Cc1c2c(c(O)c3c(O)cccc13)C(=O)O[C@H]2C1C(N(C)C)C(O)=C(C(N)=O)C(=O)[C@H]1O (stereo partly drawn)	–	0.631 µM (active)
COc1ccccc1C1CCN(C(=O)c2ccco2)CC1	-1.76% (inactive)	–
O=C1CCCN1CCCNC(=S)Nc1ccccc1	-7.84% (inactive)	–
CC(C)(C)OC(=O)N1CCCN(C(=O)Nc2ccccc2)CC1	0.141% (inactive)	–
COc1ccccc1NC(=S)NCC1CCC(CNC(=S)Nc2ccccc2OC)CC1 (stereo not drawn)	-2.72% (inactive)	–
CCc1ccccc1NC(=S)N(CCN(C)C)C(C)c1ccccn1 (stereo not drawn)	–	6.12 µM (active)
CCOC(=O)/C(C#N)=C/c1ccc(OC(=O)c2ccccn2)cc1	–	3.86 µM (active)
O=[N+]([O-])c1ccc(O)c(/C=N/NC2=NS(=O)(=O)c3ccccc32)c1	–	2.82 µM (active)
COC(=O)/C=C(\C)N=Nc1c(O)[nH]c2ccccc12	-4.81% (inactive)	–
Cc1cc([N+](=O)[O-])nn1CC(=O)N/N=C/c1ccccc1F	-9.4% (inactive)	–
COC(=O)c1cc(NS(=O)(=O)c2ccc(F)cc2)ccc1N1CCOCC1	0.969% (inactive)	–
O=C1C(CCC(O)c2ccc(F)cc2)C(c2ccc(O)cc2)N1c1ccc(F)cc1 (stereo not drawn)	–	15.8 µM (active)
Fc1ccccc1/C=N/n1c(-c2cccnc2)n[nH]c1=S	-0.276% (inactive)	–
O=[N+]([O-])c1ccc2c(c1)S(=O)c1ccccc1-2 (stereo not drawn)	-4.82% (inactive)	–
CCOc1ccc(Nc2nc(N)nc(CSC(=S)N3CCOCC3)n2)cc1	-12.1% (inactive)	–

Compound	activity, negative = inhibition	Potency
c1ccc(-n2ncc3cccnc32)cc1	8.29% (inactive)	–
CN(C)NC(=S)NC1CCS(=O)(=O)C1 (stereo not drawn)	1.34% (inactive)	–
CN(C)c1nc(-c2ccccn2)nnc1-c1ccccc1	–	1.41 µM (active)
COCc1cc(=O)[nH]c2c1c(-c1ccccc1)nn2C	0.43% (inactive)	–
Oc1ccc(/C=N/NC(=S)Nc2cccnc2)c(O)c1	–	1.58 µM (active)
O=C(O)c1cc2ccccc2cc1Nc1ccccc1	-13.1% (inactive)	–
CNC(=O)Nc1cc(NC(=O)NC)cc(C(F)(F)F)c1	-3.15% (inactive)	–
C=CCn1c(SCc2ccccc2Cl)nnc1-c1sc2nc(C)cc(C)c2c1N	10.9% (inactive)	–
Nc1ccc(N)c(C(=O)O)c1	–	0.794 µM (active)
O=c1oc2c(O)c(O)cc3c(=O)oc4c(O)c(O)cc1c4c23	–	0.158 µM (active)
CC1CC(C)(C)OC(C[N+]2(C)CCCCC2)O1 (stereo not drawn)	-0.393% (inactive)	–
CCOC(=O)/C(C#N)=C/Nc1ccsc1C(C)=O	0.205% (inactive)	–
O=C(OCC1OC(OC(=O)c2cc(O)c(O)c(OC(=O)c3cc(O)c(O)c(O)c3)c2)[C@@H](OC(=O)c2cc(O)c(O)c(OC(=O)c3cc(O)c(O)c(O)c3)c2)C(OC(=O)c2cc(O)c(O)c(OC(=O)c3cc(O)c(O)c(O)c3)c2)C1OC(=O)c1cc(O)c(O)c(OC(=O)c2cc(O)c(O)c(O)c2)c1)c1cc(O)c(O)c(OC(=O)c2cc(O)c(O)c(O)c2)c1 (stereo partly drawn)	–	0.398 µM (active)
COc1ccccc1C1CCN(C(=O)c2cccs2)CC1	1.84% (inactive)	–
CCc1c(C#N)sc(C(N)=O)c1CC	-3.2% (inactive)	–
CCCCNC(=O)Nc1ccccc1CC	-3.42% (inactive)	–
O=C(O)C1(c2ccccc2)CCN(S(=O)(=O)c2ccc(Cl)s2)CC1	-0.0237% (inactive)	–
CN1CCN(c2nnc(-c3ccccc3)c(-c3ccccc3)n2)CC1	-0.376% (inactive)	–
Cc1nn(C)cc1/C=N/NC(=O)c1ccco1	-3.8% (inactive)	–
N#C/C(=C\c1ccc(OC(=O)c2ccccn2)cc1)C(N)=O	–	4.34 µM (active)
CCOC(=O)N1CCc2c(sc3nc[nH]c(=O)c23)C1	-4.17% (inactive)	–
O=C1c2ccccc2C(=O)c2c(Nc3ccc(CCO)cc3)ccc(O)c21	–	0.794 µM (active)
Cc1cc([N+](=O)[O-])nn1Cc1ccc(C(=O)N/N=C/c2ccc(N(C)C)cc2)cc1	-10.8% (inactive)	–

Compound	activity, negative = inhibition	Potency
Cc1[nH]ncc1-c1ccccc1Cl	2.43% (inactive)	–
CC(=O)Nc1nnc(CSCc2ccc(F)cc2)s1	-1.58% (inactive)	–
Cc1c(Cl)cccc1NC(=S)N(CCN(C)C)C(C)c1ccccn1 (stereo not drawn)	–	4.34 µM (active)
COc1cccc(/C=N/NC(=O)C(C)Cn2cnc3ccccc32)c1 (stereo not drawn)	-0.552% (inactive)	–
CN(C)C(=O)CSc1nnc(NC(=O)CCc2ccccc2)s1	5.1% (inactive)	–
CCOC(=O)c1nn(-c2ccc([N+](=O)[O-])cc2)cc1O	-0.376% (inactive)	–
CCC1(CC)Nc2ccccc2C(=O)N1c1ccc(OC)cc1	-2.48% (inactive)	–
CCO/C=C1\SC(=S)N(c2ccc(Cl)cc2)C1=O	-14.9% (inactive)	–
Cc1ccc2nc(-c3ccc(N)cc3)sc2c1	0.903% (inactive)	–
O=C(N/N=C/c1ccc(Br)s1)c1ccco1	6.4% (inactive)	–
CC(=O)Nc1ccc(S(=O)(=O)Nc2ccc(C(=O)NCC(=O)O)cc2)cc1	4.22% (inactive)	–
O=c1[nH]cc(I)cc1I	–	17.3 µM (active)
Cn1nc(-c2ccccc2)cc1NC(=O)CCCC(=O)O	-2.32% (inactive)	–
Cc1ccc(Cl)cc1NC(=S)N(CCN(C)C)C(C)c1ccccn1 (stereo not drawn)	–	5.46 µM (active)
COc1ccc(CCNC(=S)NCCc2ccc(OC)c(OC)c2)cc1OC	-3.02% (inactive)	–
CCOC(=O)C1=C(C)NC(C)=C(C(=O)OCC)C1	0.11% (inactive)	–
COC(=O)[C@H](CC(C)C)NC(=O)N1CCCCC1C (stereo partly drawn)	-2.71% (inactive)	–
Nc1nc(-c2ccccc2)c(N=Nc2ccc(Cl)cc2)s1	–	13.7 µM (active)
CCN(CC)C(=S)SSC(=S)N(CC)CC	–	0.794 µM (active)
COc1ccc(Nc2cc(=O)n(-c3ccccc3)c3c2c(=O)n(C)c(=O)n3C)cc1	7.59% (inactive)	–
O=C(N/N=C/c1ccccc1[N+](=O)[O-])c1cnccn1	-5.63% (inactive)	–
COc1cccc2c1NC(C(=O)O)C1CC=CC21 (stereo not drawn)	–	14.1 µM (active)
C=C(C)C(=O)Nc1cccnc1Oc1ccc(F)cc1F	-0.381% (inactive)	–

Compound	activity, negative = inhibition	Potency
CN1CCN(C(=O)Nc2cccc(-c3ccccc3)c2)CC1	1.01% (inactive)	–
O=c1[nH]nc(N/N=C/c2ccc(Cl)cc2Cl)c(=O)[nH]1	-5.54% (inactive)	–
Cc1cccc(C)c1NC(=S)N1CC(C)OC(C)C1 (stereo not drawn)	-4.3% (inactive)	–
N#Cc1c(-c2ccccc2Cl)c2c([nH]c1=O)-c1ccccc1OC2	4.48% (inactive)	–
CCOc1ccc(OCc2ccc(C(=O)NN)o2)cc1	-7.39% (inactive)	–
Cc1ccc(Cl)cc1NC(=S)NN	-9.41% (inactive)	–
Cc1ccc(/C=N/n2c(-c3ccncc3)n[nH]c2=S)s1	7.78% (inactive)	–
NC(=O)C1CCN(c2c([N+](=O)[O-])cc(C(F)(F)F)cc2[N+](=O)[O-])CC1	-3.87% (inactive)	–
Cn1c(=O)c2c(nc(N3CCOCC3)n2C/C=C/c2ccccc2)n(C)c1=O	-3.33% (inactive)	–
O=C1Nc2ccccc2C1(O)Cc1ccccn1 (stereo not drawn)	-2.94% (inactive)	–
Cc1ccc(C(=O)/C=C/N(C)C)cn1	-6.06% (inactive)	–
O=C(N/N=C/c1ccc2c(c1)OCCO2)c1ccncc1	-1.01% (inactive)	–
CCCOc1ccc(CSC(=N)N)cc1C(=O)OC	-9.01% (inactive)	–
CCOC(=O)C(=CNNc1c(C)csc1C(=O)OC)C(=O)OCC	-2.1% (inactive)	–
CCCCn1cc([N+](=O)[O-])nc1C	-5.88% (inactive)	–
Cn1c(=O)c2cc3ccccc3nc2n(C)c1=O	0.436% (inactive)	–
Cc1oc(S(=O)(=O)N(C)C)cc1C(=O)Nc1ccc(Cl)cc1	-5.12% (inactive)	–
CCNC(=O)NC(=O)c1csc([N+](=O)[O-])c1	-0.4% (inactive)	–
O=C(N/N=C/c1ccco1)c1cc(C2CC2)[nH]n1	-3.94% (inactive)	–
CC(=O)c1cc(O)c2ccccc2c1O	-21.8% (inactive)	–
CCOC(=O)CSc1nnc(Cn2nnc3ccccc32)n1-c1ccc(F)cc1	-4.39% (inactive)	–
